Assay results as given in the supplement of paper PMC10849652.
Targets with a hit are over-represented here; the source holds about 8,800 in all. About 0.5% of all pairs of compound and target were hits. A number with no mark means an inactive call.

Columns and labels:
Assay in all cases: log2 fold change, soluble protein after heating vs DMSO (PISA); higher = thermal stabilisation; K562 lysate, 10 uM; active = over 0.2 and 3.5 SD of the protein, either way, in both replicates (recomputed)
[1] = compound: CCCS(=O)(=O)Nc1ccc(F)c(C(=O)c2c[nH]c3ncc(-c4ccc(Cl)cc4)cc23)c1F [vemurafenib]
Outline: (§1)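 K562 pellets were dounce-homogenised in PBS pH 7.4 with 1 mM MgCl2, and the crude extract at 1 mg/mL protein was treated with 10 μM compound for 30 min. Aliquots were heated for 3 min across 48°C-58°C, pooled, and brought to 0.5% NP-40 at 4°C; soluble protein was the supernatant after 21,000xg for 90 min. Soluble protein was quantified by TMTpro 16plex LC-MS/MS with channel sums equalised, and reported as log2 fold change in thermal stability against DMSO controls, with values from duplicates.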

[2] = compound: CCCS(=O)(=O)Nc1ccc(F)c(C(=O)c2c[nH]c3ncc(Cl)cc23)c1F
Outline: as §1

[3] = compound: CCN(CCCOc1ccc2c(Nc3cc(CC(=O)Nc4cccc(F)c4)[nH]n3)ncnc2c1)CCOP(=O)(O)O [barasertib]
Outline: as §1

[4] = compound: CC[C@@H]1C(=O)N(C)c2cnc(Nc3ccc(C(=O)NC4CCN(C)CC4)cc3OC)nc2N1C1CCCC1
Outline: as §1

[5] = compound: CC[C@@H]1C(=O)N(C)c2cnc(Nc3ccc(C(=O)N[C@H]4CC[C@H](N5CCN(CC6CC6)CC5)CC4)cc3OC)nc2N1C(C)C [volasertib]
Outline: as §1

[6] = compound: CCn1c(C(=O)N(C2CC2)C2CC2)cc2c3c(ncn3C)c(Nc3cc(C)n(C)n3)nc21
Outline: as §1

[7] = compound: CCn1cc(-c2ccnc3[nH]c(-c4cccc(CN(C)C)c4)cc23)c(-c2ccc(NC(=O)N(C)C)cc2)n1
Outline: as §1

[8] = compound: CN1CCC(CNc2ccc3ncc(-c4cccc(OC(F)(F)F)c4)n3n2)CC1
Outline: as §1

[9] = compound: CN1CCN(CCOc2cc(OC3CCOCC3)c3c(Nc4c(Cl)ccc5c4OCO5)ncnc3c2)CC1 [saracatinib]
Outline: as §1

[10] = compound: CN1CCN(c2nc(C3=C(c4c[nH]c5ccccc45)C(=O)NC3=O)c3ccccc3n2)CC1 [sotrastaurin]
Outline: as §1

Sequence of UniProt Q8WUX2 (Q8WUX2 whole entry, looked up): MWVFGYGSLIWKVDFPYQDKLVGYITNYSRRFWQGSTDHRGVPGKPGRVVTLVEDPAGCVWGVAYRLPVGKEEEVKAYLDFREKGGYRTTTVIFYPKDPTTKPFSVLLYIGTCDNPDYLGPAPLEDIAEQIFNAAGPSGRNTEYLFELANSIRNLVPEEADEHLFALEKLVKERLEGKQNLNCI
Sequence of UniProt P55212 (P55212 whole entry, looked up): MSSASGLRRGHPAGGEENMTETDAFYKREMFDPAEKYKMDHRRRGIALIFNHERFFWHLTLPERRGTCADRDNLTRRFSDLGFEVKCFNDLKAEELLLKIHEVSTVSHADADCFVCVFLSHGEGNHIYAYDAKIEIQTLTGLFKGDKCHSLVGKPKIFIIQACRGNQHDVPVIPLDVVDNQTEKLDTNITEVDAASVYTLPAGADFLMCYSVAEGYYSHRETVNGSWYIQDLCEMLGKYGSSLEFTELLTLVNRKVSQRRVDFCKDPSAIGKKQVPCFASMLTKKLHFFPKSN
Sequence of UniProt Q5BKX5 (Q5BKX5 whole entry, looked up): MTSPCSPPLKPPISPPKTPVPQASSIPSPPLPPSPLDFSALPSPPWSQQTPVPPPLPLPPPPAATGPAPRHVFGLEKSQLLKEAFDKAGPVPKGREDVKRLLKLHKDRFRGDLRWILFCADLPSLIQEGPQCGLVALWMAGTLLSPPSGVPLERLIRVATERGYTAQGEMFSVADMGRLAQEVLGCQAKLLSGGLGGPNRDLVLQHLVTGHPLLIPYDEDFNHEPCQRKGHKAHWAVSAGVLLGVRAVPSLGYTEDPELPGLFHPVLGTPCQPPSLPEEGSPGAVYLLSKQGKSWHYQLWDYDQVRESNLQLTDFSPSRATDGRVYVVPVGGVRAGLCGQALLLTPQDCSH
Sequence of UniProt Q92879 (Q92879 whole entry, looked up): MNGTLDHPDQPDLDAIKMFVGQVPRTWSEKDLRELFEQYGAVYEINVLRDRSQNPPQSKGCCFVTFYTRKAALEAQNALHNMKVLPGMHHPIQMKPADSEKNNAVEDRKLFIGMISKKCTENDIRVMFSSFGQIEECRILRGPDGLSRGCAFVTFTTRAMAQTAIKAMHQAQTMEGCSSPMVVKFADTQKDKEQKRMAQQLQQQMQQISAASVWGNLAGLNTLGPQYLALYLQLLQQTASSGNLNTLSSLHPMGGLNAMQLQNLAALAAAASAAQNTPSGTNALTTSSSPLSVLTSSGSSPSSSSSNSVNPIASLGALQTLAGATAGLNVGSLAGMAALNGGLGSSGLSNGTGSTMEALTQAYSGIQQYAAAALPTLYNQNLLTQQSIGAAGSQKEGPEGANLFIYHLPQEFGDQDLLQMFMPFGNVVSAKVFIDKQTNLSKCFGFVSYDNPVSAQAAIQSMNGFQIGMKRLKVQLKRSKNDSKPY
Sequence of UniProt P27708 (P27708 whole entry, looked up): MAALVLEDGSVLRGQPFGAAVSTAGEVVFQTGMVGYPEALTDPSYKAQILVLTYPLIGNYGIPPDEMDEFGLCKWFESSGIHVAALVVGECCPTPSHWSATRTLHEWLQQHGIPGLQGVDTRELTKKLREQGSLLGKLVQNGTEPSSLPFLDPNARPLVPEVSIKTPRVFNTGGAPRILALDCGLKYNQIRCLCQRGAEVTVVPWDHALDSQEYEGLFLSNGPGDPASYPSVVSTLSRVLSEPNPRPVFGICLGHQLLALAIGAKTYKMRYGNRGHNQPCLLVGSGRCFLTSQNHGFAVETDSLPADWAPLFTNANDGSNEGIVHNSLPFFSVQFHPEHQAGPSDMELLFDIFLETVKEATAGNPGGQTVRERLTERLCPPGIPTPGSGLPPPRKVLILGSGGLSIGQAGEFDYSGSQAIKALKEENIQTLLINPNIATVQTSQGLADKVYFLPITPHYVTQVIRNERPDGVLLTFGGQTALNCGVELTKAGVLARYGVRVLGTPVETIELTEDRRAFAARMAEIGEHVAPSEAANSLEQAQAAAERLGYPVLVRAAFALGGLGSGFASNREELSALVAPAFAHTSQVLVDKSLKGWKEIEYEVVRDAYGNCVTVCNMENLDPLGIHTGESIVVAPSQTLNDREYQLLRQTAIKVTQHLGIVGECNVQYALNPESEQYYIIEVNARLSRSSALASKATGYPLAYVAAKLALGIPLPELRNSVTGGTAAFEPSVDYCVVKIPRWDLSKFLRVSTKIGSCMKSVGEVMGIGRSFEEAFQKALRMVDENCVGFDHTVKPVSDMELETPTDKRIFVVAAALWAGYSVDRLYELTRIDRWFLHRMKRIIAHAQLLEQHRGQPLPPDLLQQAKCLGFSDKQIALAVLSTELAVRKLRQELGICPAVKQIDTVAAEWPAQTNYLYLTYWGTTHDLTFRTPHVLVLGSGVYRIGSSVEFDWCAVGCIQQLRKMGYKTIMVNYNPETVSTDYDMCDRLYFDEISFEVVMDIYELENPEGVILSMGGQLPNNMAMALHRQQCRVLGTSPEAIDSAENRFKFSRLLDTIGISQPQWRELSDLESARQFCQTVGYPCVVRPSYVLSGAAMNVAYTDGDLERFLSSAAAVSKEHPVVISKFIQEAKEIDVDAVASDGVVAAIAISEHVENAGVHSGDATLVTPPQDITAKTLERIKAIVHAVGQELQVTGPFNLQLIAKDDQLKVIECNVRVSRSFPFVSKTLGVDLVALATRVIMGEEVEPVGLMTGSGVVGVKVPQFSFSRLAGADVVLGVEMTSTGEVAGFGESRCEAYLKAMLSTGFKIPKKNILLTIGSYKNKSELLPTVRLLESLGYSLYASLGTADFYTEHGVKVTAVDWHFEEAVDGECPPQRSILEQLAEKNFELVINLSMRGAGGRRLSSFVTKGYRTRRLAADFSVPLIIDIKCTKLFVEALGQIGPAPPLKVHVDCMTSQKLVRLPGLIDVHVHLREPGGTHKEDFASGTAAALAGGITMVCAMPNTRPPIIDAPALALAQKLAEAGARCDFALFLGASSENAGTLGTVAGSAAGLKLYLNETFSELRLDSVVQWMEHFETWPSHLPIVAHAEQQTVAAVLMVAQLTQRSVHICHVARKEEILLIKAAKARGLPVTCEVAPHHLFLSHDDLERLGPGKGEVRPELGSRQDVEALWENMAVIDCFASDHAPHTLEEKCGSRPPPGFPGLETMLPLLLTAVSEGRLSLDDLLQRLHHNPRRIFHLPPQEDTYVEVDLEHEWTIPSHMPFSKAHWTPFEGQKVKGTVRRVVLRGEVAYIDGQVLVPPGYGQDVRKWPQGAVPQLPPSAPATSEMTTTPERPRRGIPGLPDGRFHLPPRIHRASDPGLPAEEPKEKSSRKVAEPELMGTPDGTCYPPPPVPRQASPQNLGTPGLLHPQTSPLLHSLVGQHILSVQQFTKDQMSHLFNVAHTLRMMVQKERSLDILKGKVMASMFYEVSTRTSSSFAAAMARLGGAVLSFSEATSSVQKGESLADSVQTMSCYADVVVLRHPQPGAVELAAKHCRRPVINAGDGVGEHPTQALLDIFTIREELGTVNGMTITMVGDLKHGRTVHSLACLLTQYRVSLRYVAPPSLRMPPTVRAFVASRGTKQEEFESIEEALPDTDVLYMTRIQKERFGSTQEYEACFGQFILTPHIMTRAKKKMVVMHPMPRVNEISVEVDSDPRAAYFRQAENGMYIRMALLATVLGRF
Sequence of UniProt Q9NSG2 (Q9NSG2 whole entry, looked up): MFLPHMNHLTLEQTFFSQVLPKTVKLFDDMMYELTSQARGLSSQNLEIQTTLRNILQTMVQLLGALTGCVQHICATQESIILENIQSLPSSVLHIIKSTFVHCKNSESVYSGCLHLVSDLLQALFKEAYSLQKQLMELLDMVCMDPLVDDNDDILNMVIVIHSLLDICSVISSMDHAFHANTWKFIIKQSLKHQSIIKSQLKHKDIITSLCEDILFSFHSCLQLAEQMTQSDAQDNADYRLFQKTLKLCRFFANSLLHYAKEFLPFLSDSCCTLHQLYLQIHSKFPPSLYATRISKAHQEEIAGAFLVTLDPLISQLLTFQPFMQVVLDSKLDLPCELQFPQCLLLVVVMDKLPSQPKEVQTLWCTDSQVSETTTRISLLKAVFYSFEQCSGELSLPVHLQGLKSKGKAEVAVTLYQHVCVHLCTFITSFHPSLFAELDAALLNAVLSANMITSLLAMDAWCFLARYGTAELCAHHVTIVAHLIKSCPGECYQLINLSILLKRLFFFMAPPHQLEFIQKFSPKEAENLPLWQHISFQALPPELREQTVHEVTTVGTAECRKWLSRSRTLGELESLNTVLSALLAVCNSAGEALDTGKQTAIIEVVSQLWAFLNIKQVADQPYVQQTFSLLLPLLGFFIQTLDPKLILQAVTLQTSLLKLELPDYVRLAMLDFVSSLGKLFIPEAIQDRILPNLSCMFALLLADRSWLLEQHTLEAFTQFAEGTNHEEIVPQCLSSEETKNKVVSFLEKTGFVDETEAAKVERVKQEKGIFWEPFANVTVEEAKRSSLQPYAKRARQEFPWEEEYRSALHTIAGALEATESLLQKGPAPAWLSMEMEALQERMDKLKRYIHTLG
Sequence of UniProt P18859 (P18859 whole entry, looked up): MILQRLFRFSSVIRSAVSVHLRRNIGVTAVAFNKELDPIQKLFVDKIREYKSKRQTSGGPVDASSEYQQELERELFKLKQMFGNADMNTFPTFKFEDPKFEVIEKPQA
Sequence of UniProt O95674 (O95674 whole entry, looked up): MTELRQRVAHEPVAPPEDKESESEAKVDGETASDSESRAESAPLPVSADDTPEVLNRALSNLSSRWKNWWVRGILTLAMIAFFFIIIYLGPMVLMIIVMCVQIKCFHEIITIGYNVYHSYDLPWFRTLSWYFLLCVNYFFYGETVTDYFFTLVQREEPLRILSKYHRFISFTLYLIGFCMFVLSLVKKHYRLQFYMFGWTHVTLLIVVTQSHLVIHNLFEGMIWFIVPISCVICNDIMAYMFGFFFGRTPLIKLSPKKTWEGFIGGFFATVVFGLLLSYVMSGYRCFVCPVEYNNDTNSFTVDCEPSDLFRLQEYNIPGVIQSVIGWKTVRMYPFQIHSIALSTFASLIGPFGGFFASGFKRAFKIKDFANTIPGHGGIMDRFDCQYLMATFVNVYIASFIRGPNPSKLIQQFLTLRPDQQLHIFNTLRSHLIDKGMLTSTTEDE
Sequence of UniProt Q8TCD1 (Q8TCD1 whole entry, looked up): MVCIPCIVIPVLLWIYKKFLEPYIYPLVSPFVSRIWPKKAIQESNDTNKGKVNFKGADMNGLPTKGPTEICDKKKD

Target	log2 fold change [1]	log2 fold change [2]	log2 fold change [3]	log2 fold change [4]	log2 fold change [5]	log2 fold change [6]	log2 fold change [7]	log2 fold change [8]	log2 fold change [9]	log2 fold change [10]
ATP9B (UniProt O43861)	-0.046	0.02	-0.024	-0.081	-0.051	-0.015	-0.07	0.189	0.046	-0.071
ATAD3B (UniProt Q5T9A4)	-0.022	0.016	-0.007	-0.004	-0.019	0.014	0.383 (active)	-0.205	-0.018	-0.013
BCR (UniProt P11274)	0.012	0.043	-0.021	-0.062	-0.056	0.015	-0.112	-0.029	0.024	-0.018
BTAF1 (UniProt O14981)	0.029	0.026	0.029	-0.029	-0.058	0.045	-0.138	0.051	0.008	0.006
BCL2L12 (UniProt Q9HB09)	-0.032	0.08	0.166	0.013	-0.06	0.087	0.018	0.116	0.057	-0.007
BMS1 (UniProt Q14692)	-0.038	0.023	0.127	-0.027	-0.018	0.012	-0.054	0.006	-0.004	0.005
CDK9 isoform 2 (UniProt P50750)	-0.117	-0.064	-0.025	0.009	0.002	0.175	-0.203	0.079	0.005	0.34 (active)
C19orf54 (UniProt Q5BKX5)	0.08	-0.028	0.002	-0.043	-0.058	-0.06	0.013	0.003	-0.027	-0.027
CASP6 (UniProt P55212)	0.006	-0.012	-0.071	0.018	-0.017	0.025	0.242	0.013	-0.004	-0.016
ATP5PF isoform 2 (UniProt P18859)	0.083	-0.023	0.064	0.076	0.133	0.076	0.663 (active)	-0.205	-0.024	-0.067
ATXN2 (UniProt F8WB05)	-0.153	-0.024	0.057	-0.013	-0.087	-0.005	0.094	-0.004	0.05	0.086
CDS2 (UniProt O95674)	0.09	0.041	0.027	0.026	0.005	-0.006	0.015	0.004	-0.053	0.037
CARD11 (UniProt Q9BXL7)	0.088	0.012	-0.075	-0.087	-0.071	0.082	-0.024	-0.014	0.063	0.002
CHAC2 (UniProt Q8WUX2)	-0.028	-0.004	-0.006	-0.044	0.006	0.02	0.649 (active)	-0.154	-0.018	-0.031
CELF1 isoform 4 (UniProt Q92879)	0.024	0.014	0.03	-0.044	-0.133	0.012	0.08	-0.08	0.035	0.054
ATRIP (UniProt Q8WXE1)	0.174	0.002	-0.036	-0.281 (active)	-0.06	-0.013	0.031	-0.001	0.048	0.002
CBR1 (UniProt P16152)	-0.009	0.011	-0.013	-0.019	0.004	0	-0.096	0.077	0.037	-0.047
ATP2B4 (UniProt P23634)	0.002	-0.002	0.026	-0.027	-0.004	-0.019	-0.185	0.145	0.024	0.009
BPHL (UniProt Q86WA6)	-0.13	0.013	0.058	0.015	0	0.069	0.063	0	-0.058	0.084
C1orf112 (UniProt Q9NSG2)	0	0.006	-0.04	-0.065	0.034	0.037	0.171	-0.059	0.065	0.025
CEP76 (UniProt Q8TAP6)	-0.099	-0.023	0.085	-0.093	0	-0.026	-0.04	0.053	0.047	0.085
CBX1 (UniProt P83916)	0.001	0.015	-0.075	0.028	0.01	0.006	0.301 (active)	-0.111	-0.003	0.038
CELF2 isoform 3 (UniProt O95319)	0.082	0.013	0.031	0.096	-0.05	0.001	0.074	-0.095	0.021	-0.023
CDK2 (UniProt P24941)	-0.012	0.012	-0.01	-0.059	-0.025	0.008	-0.055	0.167	-0.017	0.09
C2CD5 isoform 3 (UniProt Q86YS7)	0.068	0.022	0.049	0.062	-0.025	-0.069	-0.309 (active)	0.162	0.058	-0.023
C18orf32 (UniProt Q8TCD1)	0.164	-0.044	-0.019	0.125	0.054	0.054	-0.073	0	0.006	-0.112
CCPG1 isoform 5 (UniProt Q9ULG6)	0.082	-0.038	0.034	0.066	0	0.071	-0.081	0.04	0.049	0.051
CCDC32 isoform 2 (UniProt Q9BV29)	0.007	0	0.351	-0.041	0.021	-0.061	-0.246	0.065	0.021	-0.012
ATP13A1 (UniProt Q9HD20)	-0.006	0.013	-0.006	0.023	-0.036	0.067	0.004	-0.343 (active)	0.012	-0.012
CAD (UniProt P27708)	0.005	0.026	-0.004	-0.037	-0.069	0.012	-0.085	0.003	-0.004	0.003
